The supplement of paper PMC3724861
Only a selection was taken, and hits are over-represented in it overall. How many sequences the whole screen found active is unknown.

Tested on: T1, Caupolican (Caup) homeodomain DNA-binding domain
T1 sequence: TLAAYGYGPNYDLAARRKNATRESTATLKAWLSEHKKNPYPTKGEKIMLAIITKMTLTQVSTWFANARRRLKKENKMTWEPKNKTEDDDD
Experiment: PBM E-score (8-mer, recovered from the published 9-mer minima) (E-score (dimensionless, -0.5 to 0.5)); Drosophila protein; higher = stronger relative binding preference, active = 0.31 or more
Outline: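 Caup's homeodomain DNA-binding domain (residues 214-303) was produced by in vitro transcription and translation and applied at 100 nM to custom-designed protein binding microarrays. Each value is an enrichment score giving relative binding preference for a short DNA word; higher means stronger. Published 9-mer scores were the minimum of their two constituent 8-mer scores, and the 8-mer values were recovered from those minima. A cutoff of 0.31 marks candidate binding sequences.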

Sequence	PBM E-score
AGGTTACG	-0.0221 (inactive)
CACTTCCG	-0.121 (inactive)
GCGTGTCA	0.284 (inactive)
AAGCACCG	-0.0685 (inactive)
CGGGCTTC	-0.289 (inactive)
CATGTCGA	0.412 (active)
TAGTGTGA	0.108 (inactive)
AGTTACAC	0.303 (inactive)
GACAAGCA	0.321 (active)
CTGTATTA	0.159 (inactive)
ATGTCGAC	0.326 (active)
GTGTTAAA	0.246 (inactive)
GAGTTACA	0.215 (inactive)
GTTAGTGA	0.152 (inactive)
AATTACTA	0.179 (inactive)
ATCATGCG	0.0113 (inactive)
GACAACTC	0.191 (inactive)
GCATAATA	0.169 (inactive)
GTTATACA	0.329 (active)
ATGTCGCC	0.208 (inactive)
CGCACAAC	0.0805 (inactive)
ATTGTTCG	0.213 (inactive)
GCAACAAA	0.15 (inactive)
TATGTTCA	0.324 (active)
ATTGCCCG	-0.0341 (inactive)

Sequence	PBM E-score
CACCCACG	-0.151 (inactive)
AATTAGAG	0.00042 (inactive)
AACCCCCG	-0.284 (inactive)
AGCCCTCA	-0.12 (inactive)
AGCTCATC	-0.167 (inactive)
ATTAGTTC	0.154 (inactive)
GTGTAAAC	0.293 (inactive)
AGCATGAA	0.102 (inactive)
CACAAACC	-0.0236 (inactive)
CTCCGTGA	-0.0581 (inactive)
CAATGTCG	0.227 (inactive)
GTATAAAA	0.116 (inactive)
AGTTGTCA	0.315 (active)
GAAACATA	0.258 (inactive)
TTTGAAAA	0.105 (inactive)
ATGTACTC	0.303 (inactive)
ACAACACC	0.301 (inactive)
AAGTCGTG	0.0196 (inactive)
CAAGCTGG	-0.105 (inactive)
CGCATTGA	-0.0262 (inactive)
AGAACAGG	0.139 (inactive)
CAAGTACC	0.159 (inactive)
CGTCGTTC	0.0474 (inactive)
ATCAAGAT	0.0803 (inactive)
AATACAAA	0.284 (inactive)

Sequence	PBM E-score
AGGGTTGG	-0.0294 (inactive)
AAACACGG	0.257 (inactive)
ACAACCAG	0.249 (inactive)
AAATATGA	0.164 (inactive)
GAAGAGGA	-0.161 (inactive)
CGTCTGTC	0.0202 (inactive)
AGTACGTG	0.0988 (inactive)
AACACATA	0.323 (active)
CGCAATAC	0.0451 (inactive)
AATACTCG	0.138 (inactive)
GGGATTGA	-0.0471 (inactive)
CGTGAACA	0.206 (inactive)
GCACCGCA	-0.175 (inactive)
AAGACATG	0.381 (active)
CAACAATC	0.258 (inactive)
CTTATGTA	0.345 (active)
ATGTAGTC	0.331 (active)
CATGTCTA	0.359 (active)
CAGCCGCA	-0.26 (inactive)
ATGTTAGG	0.219 (inactive)
GTGGCGAA	-0.0979 (inactive)
AATAACAC	0.284 (inactive)
CGTGTAAA	0.377 (active)
CTCCGGAA	-0.126 (inactive)
CAGGGCTA	-0.125 (inactive)

Sequence	PBM E-score
CTCATGTC	0.306 (inactive)
GTATAACA	0.338 (active)
ATGTTGCC	0.121 (inactive)
ATAACAGA	0.171 (inactive)
GGTGGCCA	-0.164 (inactive)
TAGTGTCA	0.182 (inactive)
ACGTGTGG	0.0393 (inactive)
ATCACAAC	0.212 (inactive)
GACAAGAC	0.325 (active)
ATGTTTGG	0.229 (inactive)
GATAATCA	0.0651 (inactive)
AACACAAC	≥ 0.339 (active)
TAACTACA	0.348 (active)
CTGGGCCA	-0.265 (inactive)
ACCCGTAT	0.0244 (inactive)
GTCTTGAA	0.0106 (inactive)
ACAAATCC	0.179 (inactive)
AGCGTCTA	-0.0661 (inactive)
ACGTGTCA	≥ 0.374 (active)
GCCCAGCC	-0.262 (inactive)
CTCTTCTA	-0.00512 (inactive)
CTGACAAC	0.281 (inactive)
GAGGGAGA	-0.155 (inactive)
AATTACGT	0.122 (inactive)
ATTGTAAC	0.308 (inactive)

Sequence	PBM E-score
GTAGATAA	0.14 (inactive)
ATCGTGTA	0.407 (active)
ACAAGGAT	0.315 (active)
TATCGCAA	0.0789 (inactive)
ATTAGTGC	0.105 (inactive)
ACATATTG	0.26 (inactive)
AAGGTCTC	-0.0943 (inactive)
GCTTATAC	-0.034 (inactive)
TGCACGCA	-0.0359 (inactive)
CCTGTTCG	0.0935 (inactive)
AGCCCTTC	-0.22 (inactive)
GAGTAACC	-0.034 (inactive)
CCGCGTCC	-0.087 (inactive)
GTGATGTA	≥ 0.383 (active)
ATCATAAT	0.167 (inactive)
CTGTATAA	0.186 (inactive)
AGTTATTG	0.11 (inactive)
TAGAAATA	0.1 (inactive)
CACATCTA	0.208 (inactive)
CGATCATA	0.0822 (inactive)
ATAGTACA	0.343 (active)
GCTAGGCC	-0.238 (inactive)
ATTAACTC	0.0863 (inactive)
CTTCCAAG	-0.0467 (inactive)
AGGAACAC	0.193 (inactive)

Sequence	PBM E-score
AATGTATG	0.243 (inactive)
ATTACATG	0.447 (active)
GGGCTTAC	-0.119 (inactive)
CCCTTGTC	0.177 (inactive)
ACATGCCT	0.254 (inactive)
AAATGACG	0.171 (inactive)
GGGCTTTA	-0.186 (inactive)
GTAGTACA	0.346 (active)
ACATAATA	0.323 (active)
AGATATTG	0.0643 (inactive)
AGCACATA	0.0614 (inactive)
ACTTGTCA	≥ 0.378 (active)
CGTTGTAA	0.261 (inactive)
AAGGCTCA	-0.107 (inactive)
CACATCTC	-0.00827 (inactive)
CAATTACG	0.0582 (inactive)
CGACAACC	0.186 (inactive)
ATAGACAC	0.259 (inactive)
ACCATGTG	0.145 (inactive)
TGTCAACA	≥ 0.324 (active)
